# JMJD2A Tudor inh: blocks the human JMJD2A Tudor domain | O75164 | AlphaScreen JMJD2A-Tudor / H3K4me3 peptide binding | Potency, µM (top dose mostly 114 µM), hits mostly inhibitors | hit rate 4.4% among 390,000 | AID 504339; note: nearly all actives have a fitted effect of over 50% in size
# PI5P4Ka inh: inhibitors of human PI5P4K alpha. max response, %. PI5P4Kalpha enzyme, ADP-Glo luminescence, 60 min; hits give low values. P48426. hit rate 1.2% among 330,000; active = max response of -50% or lower; inconclusive = between -30% and -50%; inactive = -30% or higher; note: value at the top dose of about 77 µM
#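 ADP-Glo luminescence end-point after a 60 min room-temperature kinase reaction. PI5P4Kalpha and substrate in HEPES pH 7.4 buffer with EGTA, 0.1% CHAPS and 5% DMSO; ATP at 5 microM final.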
# BAZ2B inh: BAZ2B (human) inhibition | Q9UIF8 | AlphaScreen BAZ2B-H3K14Ac peptide displacement | Potency, µM (series often up to 114 µM), usual class: inhibitors | hit rate 4.4% among 360,000; note: nearly all actives have a fitted effect of over 60% in size
#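 Protein-peptide AlphaScreen: BAZ2B 50 nM, b-H3K14Ac 50 nM, 1x PBS pH 7.4 + 0.01% Tween-20. Preincubation 30 min RT; cpd 30 min RT (top 110 uM); beads 20 min RT, light-protected.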
# HP1b binding inh: inhibitors of HP1-beta chromodomain binding to methylated histone tails; AlphaScreen HP1-beta / biotin-H3K9me3 peptide binding; Potency, µM (top dose mostly 114 µM), most hits filed as inhibitors; hit rate 0.56% among 390,000; note: nearly all actives have a fitted effect of over 70% in size
#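 AlphaScreen: HP1-beta (50 nM) preformed 30 min with biotin-H3(1-18)K9me3 peptide (50 nM) in PBS pH 7.4, 0.01% Tween-20. Compound added for 30 min at RT, then streptavidin donor/nickel chelate acceptor beads (10 ug/mL) for 30 min.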
# KAT2A inh: inhibitors of human GCN5L2 histone acetyltransferase; Q92830; GCN5L2 HAT assay, ThioGlo1 CoA-SH fluorescence; Potency, µM (series often up to 58.9 µM), usual class: inhibitors; hit rate 0.21% among 390,000; AID 504327
#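 Free CoA generated was detected with ThioGlo1 (50uM) fluorescence at Ex340nm/Em540nm, read immediately and after 20 min at room temperature. Enzyme, 20 nM in HEPES pH 7.5 buffer, saw compounds 15 min before adding 75uM H3(1-25) peptide and 70uM acetyl-CoA.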
# PLK1 PBD block: blocks phosphopeptide binding to human PLK1 polo-box domain | P53350 | Plk1 PBD binding of FITC phosphopeptide, fluorescence polarization | Potency, µM, most hits filed as inhibitors | hit rate 2.8% among 360,000 | AID 720504; note: series mostly up to about 57 µM; nearly all actives have a fitted effect of over 65% in size
# ADP-Glo counter: ADP-Glo luciferase interference, PI5P4K counter-screen. 1,100 tested, under 10 active. Potency, µM (titrated, usually from 76.9 µM), usual class: inhibitors. ADP-Glo detection counter-screen, luciferase luminescence, no enzyme. shares compounds with PI5P4Ka inh. AID 743285
# Numbers stand for hits; – = inactive; ? = inconclusive; · = not tested or not shown; [ ] = remark or other dose. Only some compounds are listed: those with a hit (about 7% of all), similar ones and a draw of the others. Unless noted, calls come from the whole dose curve; as a rule, active = well fitted curve in the direction sought with a large enough effect; inconclusive = small, poorly fitted or top-dose-only effect, or another doubt; inactive = no such curve, though single readings can be large; an effect the other way counts as inactive or inconclusive.
SMILES,JMJD2A Tudor inh,PI5P4Ka inh,BAZ2B inh,HP1b binding inh,KAT2A inh,PLK1 PBD block,ADP-Glo counter
COc1ccccc1N1CCN(CCCn2c(=S)[nH]c3ccccc3c2=O)CC1,–,–,?,–,–,–,·
O=C(CCC(=O)c1cccs1)Nc1ncccc1O,?,-56,56µM,–,–,–,–
Cc1ccc(NC2CCCN(C(=O)c3cc(C(C)C)nn3C)C2)cc1C (centres undefined),·,–,·,·,·,–,·
CC1CCC2(CC1)NC(=O)N(CC(=O)c1ccc(CNC(=O)C(C)(C)C)s1)C2=O (centres undefined),–,–,–,–,–,–,·
COc1ccc2c(c1)C=C(CN1CCN(Cc3ccccc3C)C(CCO)C1)CO2 (centres undefined),50µM,–,?,–,–,–,–
O=C(CCCN1C(=O)/C(=C\c2cccs2)SC1=S)Nc1ccc(C(=O)O)cc1,–,–,?,–,–,–,·
Cc1cc(Oc2ccc(C#N)cc2)nc(NCc2ccccc2)n1,?,-51,–,–,–,2.7µM,–
O=C(CSc1nc2ccc(Cl)cc2[nH]1)N1CCN(C(=O)c2ccco2)CC1,–,-65,–,–,–,?,–
CC(=O)c1cccc(NC(=O)CSc2nc3ccccc3nc2Cc2ccc(F)cc2)c1,–,·,–,–,–,·,·
Cc1ccc(C)c(NC(=O)CN(C)C(=O)c2cccc(-n3cccc3)c2)c1,16µM,-60,25µM,45µM,–,?,–
CCOc1ccc(N2CC(NC(=O)c3ccco3)CC2=O)cc1 (centres undefined),–,·,–,–,–,·,·
COc1ccc(NC(=O)CN2C(=O)C(=O)N(C3CCCC3)C2=O)c(OC)c1,–,–,·,–,–,–,·
CCN(CC)C(=O)c1nc[nH]c1C(=O)N1CCN(c2ccccc2)CC1,–,–,–,–,–,–,·
OC[C@@H]1CN(Cc2ccco2)C[C@H](n2cnc3c(NC4CCCC4)ncnc32)O1,·,–,·,·,·,–,·
O=C(Cc1cccc(NC(=O)C2CCN(C(=O)C3CCCC3)CC2)c1)Nc1cccc(C(=O)N2CCCCC2)c1,–,–,·,–,·,–,·
O=C(CCC(=O)c1cccs1)Nc1ccc(N2CCCCC2)cc1,?,-76,?,–,–,–,–
O=C(CN1C(=O)NC2(CCCCCCC2)C1=O)NCc1ccccc1,–,–,·,–,–,–,·
CCCn1c(SCC(O)c2cccc(OC)c2)nc2ccccc21 (centres undefined),–,·,–,–,–,·,·
Cc1ccc2c(c1)C(=C(C#N)C#N)C(=O)N2CCN1CCCCC1,?,–,–,?,?,?,·
COc1ccccc1NCCC(=O)OCC(=O)NCc1ccco1,?,-60,–,–,–,–,–
COc1ccc(NC(=O)c2cc(-c3ccco3)nc3ccccc23)cc1S(=O)(=O)N1CCOCC1,?,-59,45µM,?,?,21µM,–
CS(=O)(=O)Nc1ccc(C2=NN(C(=O)c3ccco3)C(c3cccc(F)c3)C2)cc1 (centres undefined),–,-65,·,–,–,–,–
Cc1ccc(-c2csc3nc[nH]c(=O)c23)cc1,–,–,–,–,–,–,·
C/C(=N\NS(=O)(=O)c1ccc(Cl)c([N+](=O)[O-])c1)c1cc2ccccc2o1,?,–,?,–,–,?,·
CCN1CCN(Cc2ccc(NC(=O)c3ccc(C)c(NC(=O)c4cc(-c5ccc(Br)cc5)n[nH]4)c3)cc2C(F)(F)F)CC1,?,-57,?,–,–,–,–
SMILES,JMJD2A Tudor inh,PI5P4Ka inh,BAZ2B inh,HP1b binding inh,KAT2A inh,PLK1 PBD block,ADP-Glo counter
CCCCn1c(N)c(N(CC(C)C)C(=O)c2cc(-c3ccco3)nc3ccccc23)c(=O)[nH]c1=O,–,-59,–,–,–,–,–
Nc1c(C(=O)O)cnc2c(-c3ccc(Cl)cc3)cnn12,28µM,-84,28µM,–,–,?,–
CCOC(=O)CSc1ccc2nnc(-c3cccs3)n2n1,–,-51,–,–,–,–,–
Oc1ccc(CNc2ccc(F)cc2)c2cccnc12,56µM,-54,25µM,–,–,3.4µM,–
COc1cc(CNc2ccc(N3CCCC3)cc2)cc(Cl)c1OC,10µM,-66,35µM,14µM,–,21µM,–
CCOc1cc(/C=N/NC(=O)COc2nc(C)cc(COC)c2C#N)ccc1O,–,–,–,–,–,–,·
Cc1ccc(SCC(=O)c2cc(C)c(O)c(C)c2)cc1,–,–,–,–,–,–,·
COc1ccc2c(CC(=O)N3CCN(S(=O)(=O)c4ccc(F)cc4)CC3)coc2c1,?,-53,?,–,–,–,–
CCOC(=O)C1=CCN(S(=O)(=O)c2ccc(C)cc2)C1c1ccccc1 (centres undefined),·,–,·,·,·,–,·
O=C(COC(=O)c1ccco1)Nc1nc2c(F)c(F)c(F)cc2s1,–,-53,–,–,–,–,–
O=C(c1ccc(F)cc1)c1cc2ccc(O)cc2oc1=O,–,-73,–,–,–,–,?
Cc1ccc(CC2S/C(=N/c3ccccn3)NC2=O)cc1 (centres undefined),–,–,–,–,–,–,·
O=C(O)c1sccc1NC(=O)c1c(Cl)cccc1Cl,–,-55,–,–,–,–,–
COc1ccc(NC(C)=O)cc1NC(=O)CSc1nc2ncccc2[nH]1,?,-55,–,–,–,3µM,–
c1ccc(CSc2nnc(Cc3ccccn3)o2)cc1,–,–,–,–,–,–,·
Cc1cc(NC(=O)c2sc(Nc3cccc(C(F)(F)F)c3)nc2N)no1,–,-67,–,–,–,–,–
CC1Cc2ccccc2N1C(=O)CNc1cccc(S(=O)(=O)N2CCCC2)c1 (centres undefined),6.3µM,-66,?,–,–,3.8µM,–
Cc1ccc(NC2Sc3ccccc3NC2=O)cc1 (centres undefined),50µM,-63,–,45µM,–,9.5µM,–
COc1cc(C(=O)Nc2scc(-c3ccccc3)c2C(=O)O)cc(OC)c1OC,–,-71,–,–,–,–,–
O=C(COc1ccc([N+](=O)[O-])cc1)Nc1cccnc1,–,-54,–,–,–,–,–
CCCCCCNC(=O)c1cc(-c2ccco2)nc2ccccc12,20µM,-86,35µM,22µM,?,27µM,–
O=C(Cc1cccs1)Nc1ccc(N2CCOCC2)cc1,?,-53,?,–,–,–,–
CN(C)C(CNC(=O)c1cc(-c2ccco2)nc2ccccc12)c1ccccc1 (centres undefined),?,-54,·,–,?,?,–
COc1ccc(-c2csc(NC(=O)c3ccccc3F)c2C(=O)O)cc1,–,-51,–,–,–,–,–
CCOC(=O)CN1C(=O)S/C(=C\c2ccc(-c3cccc(C(=O)O)c3C)o2)C1=O,–,–,·,–,·,–,·
